# Assay results published in article PMC7862700, “An all-to-all approach to the identification of sequence-specific readers for epigenetic DNA modifications on cytosine”.
# What was measured:
# Assay in all cases: DAPPL (digital affinity profiling via proximity ligation, sequencing); 10 mM Tris-HCl pH 7.5, 50 mM NaCl, 1 mM DTT, 4% glycerol, room temperature, 30 min; GST-TFs on glutathione beads, 16-mer random dsDNA library, 0.1% formaldehyde crosslink after washing; high values mean tight binding
# Settings in all cases: protein: recombinant; tags: N-terminal GST; dsDNA, one strand shown
# [1] = molecular target: T1, FLI1 (Homo sapiens, UniProt Q01543 1-452)
# T1 sequence: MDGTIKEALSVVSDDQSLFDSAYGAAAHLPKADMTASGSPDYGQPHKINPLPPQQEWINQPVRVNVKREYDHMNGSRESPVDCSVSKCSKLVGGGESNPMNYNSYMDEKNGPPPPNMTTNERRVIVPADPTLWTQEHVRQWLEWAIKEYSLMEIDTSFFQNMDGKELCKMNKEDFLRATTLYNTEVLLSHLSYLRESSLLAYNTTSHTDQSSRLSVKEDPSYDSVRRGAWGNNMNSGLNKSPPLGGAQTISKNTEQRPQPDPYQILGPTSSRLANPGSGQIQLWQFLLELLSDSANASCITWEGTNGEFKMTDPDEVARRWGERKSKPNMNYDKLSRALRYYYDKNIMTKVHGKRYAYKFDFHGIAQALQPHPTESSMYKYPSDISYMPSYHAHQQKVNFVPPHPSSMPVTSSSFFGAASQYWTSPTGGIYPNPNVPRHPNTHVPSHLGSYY
# In short: (§1)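 Human transcription factors were made in yeast as GST fusions, captured on glutathione beads and barcoded with DNA. With a tag-only sample included, the pool was incubated with 200 nmole of a random double-stranded 16-mer DNA library in Tris/NaCl/DTT/glycerol buffer at room temperature for 30 min, then crosslinked with 0.1% formaldehyde after washing, ligated by proximity, amplified and sequenced. For binding signal, each hexamer's read frequency for a factor is divided by its frequency for the tag-only sample.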
# [2] = molecular target: T2, ELK1 (Homo sapiens, UniProt P19419 1-428)
# T2 sequence: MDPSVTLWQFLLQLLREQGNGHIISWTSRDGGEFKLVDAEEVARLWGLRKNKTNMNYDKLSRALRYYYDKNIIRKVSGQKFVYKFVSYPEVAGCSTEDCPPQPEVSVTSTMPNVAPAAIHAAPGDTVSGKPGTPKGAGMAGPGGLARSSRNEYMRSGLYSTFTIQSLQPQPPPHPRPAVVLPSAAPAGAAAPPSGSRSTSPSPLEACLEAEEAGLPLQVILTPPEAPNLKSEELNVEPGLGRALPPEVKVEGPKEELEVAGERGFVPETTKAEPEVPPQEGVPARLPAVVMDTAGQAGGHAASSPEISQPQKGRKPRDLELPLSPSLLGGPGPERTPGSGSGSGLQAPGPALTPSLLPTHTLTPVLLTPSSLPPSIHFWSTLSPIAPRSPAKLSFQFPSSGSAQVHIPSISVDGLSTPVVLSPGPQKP
# In short: as §1
# [3] = molecular target: T3, GABPA (Homo sapiens, UniProt Q06546 1-454)
# T3 sequence: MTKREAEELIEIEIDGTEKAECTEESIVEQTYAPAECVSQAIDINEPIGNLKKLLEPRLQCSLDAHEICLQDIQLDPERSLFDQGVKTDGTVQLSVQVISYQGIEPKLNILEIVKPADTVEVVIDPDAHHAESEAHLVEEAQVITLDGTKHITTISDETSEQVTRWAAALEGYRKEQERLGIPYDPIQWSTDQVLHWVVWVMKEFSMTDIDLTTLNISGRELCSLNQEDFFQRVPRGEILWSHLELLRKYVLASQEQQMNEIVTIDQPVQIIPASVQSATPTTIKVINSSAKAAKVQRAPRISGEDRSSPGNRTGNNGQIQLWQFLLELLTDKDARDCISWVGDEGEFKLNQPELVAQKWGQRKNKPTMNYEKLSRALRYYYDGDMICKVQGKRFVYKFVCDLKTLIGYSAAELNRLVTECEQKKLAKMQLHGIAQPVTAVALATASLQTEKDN
# In short: as §1
# [4] = molecular target: T4, ERG (Homo sapiens, UniProt P11308 1-479)
# T4 sequence: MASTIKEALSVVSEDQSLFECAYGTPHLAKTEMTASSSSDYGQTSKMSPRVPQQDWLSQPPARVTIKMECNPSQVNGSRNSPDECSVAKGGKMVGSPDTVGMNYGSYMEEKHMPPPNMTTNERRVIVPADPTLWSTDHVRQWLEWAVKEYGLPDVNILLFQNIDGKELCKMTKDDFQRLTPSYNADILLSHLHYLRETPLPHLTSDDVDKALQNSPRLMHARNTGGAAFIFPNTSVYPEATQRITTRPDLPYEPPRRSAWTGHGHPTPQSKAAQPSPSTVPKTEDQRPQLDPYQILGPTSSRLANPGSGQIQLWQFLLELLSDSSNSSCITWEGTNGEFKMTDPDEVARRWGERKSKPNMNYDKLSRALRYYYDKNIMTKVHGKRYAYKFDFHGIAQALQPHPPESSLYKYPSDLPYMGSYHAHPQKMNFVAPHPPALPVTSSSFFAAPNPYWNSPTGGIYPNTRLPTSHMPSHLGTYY
# In short: as §1
# [5] = molecular target: ELF1 (Homo sapiens, UniProt P32519 1-619)
# In short: as §1
# [6] = molecular target: T5, EHF (Homo sapiens, UniProt Q9NZC4 1-300)
# T5 sequence: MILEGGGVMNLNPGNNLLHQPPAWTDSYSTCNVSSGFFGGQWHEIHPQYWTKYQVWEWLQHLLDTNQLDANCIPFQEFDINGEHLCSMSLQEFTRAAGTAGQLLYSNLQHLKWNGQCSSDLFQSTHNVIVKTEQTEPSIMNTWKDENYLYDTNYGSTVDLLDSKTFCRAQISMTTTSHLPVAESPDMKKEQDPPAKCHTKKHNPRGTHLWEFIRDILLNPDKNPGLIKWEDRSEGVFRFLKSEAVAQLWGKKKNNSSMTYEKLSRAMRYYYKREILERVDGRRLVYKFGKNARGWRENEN
# In short: as §1
# [7] = molecular target: SPI1 (Homo sapiens, UniProt P17947 1-270)
# In short: as §1
# [8] = molecular target: SPIB (Homo sapiens, UniProt Q01892 1-262)
# In short: as §1
# [9] = molecular target: T6, ELK3 (Homo sapiens, UniProt P41970 1-407)
# T6 sequence: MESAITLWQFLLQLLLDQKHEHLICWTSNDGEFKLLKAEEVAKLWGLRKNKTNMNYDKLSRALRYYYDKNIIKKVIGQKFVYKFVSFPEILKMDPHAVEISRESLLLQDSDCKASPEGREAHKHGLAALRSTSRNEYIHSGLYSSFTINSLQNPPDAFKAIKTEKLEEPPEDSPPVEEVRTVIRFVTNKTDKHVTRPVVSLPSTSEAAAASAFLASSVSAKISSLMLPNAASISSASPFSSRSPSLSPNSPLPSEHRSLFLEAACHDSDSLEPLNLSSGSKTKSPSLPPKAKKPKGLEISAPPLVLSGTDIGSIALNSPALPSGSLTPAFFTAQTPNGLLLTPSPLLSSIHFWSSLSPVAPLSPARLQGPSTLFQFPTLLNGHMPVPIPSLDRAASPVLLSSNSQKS
# In short: as §1
# Sequence of ELF1 (P32519 whole entry): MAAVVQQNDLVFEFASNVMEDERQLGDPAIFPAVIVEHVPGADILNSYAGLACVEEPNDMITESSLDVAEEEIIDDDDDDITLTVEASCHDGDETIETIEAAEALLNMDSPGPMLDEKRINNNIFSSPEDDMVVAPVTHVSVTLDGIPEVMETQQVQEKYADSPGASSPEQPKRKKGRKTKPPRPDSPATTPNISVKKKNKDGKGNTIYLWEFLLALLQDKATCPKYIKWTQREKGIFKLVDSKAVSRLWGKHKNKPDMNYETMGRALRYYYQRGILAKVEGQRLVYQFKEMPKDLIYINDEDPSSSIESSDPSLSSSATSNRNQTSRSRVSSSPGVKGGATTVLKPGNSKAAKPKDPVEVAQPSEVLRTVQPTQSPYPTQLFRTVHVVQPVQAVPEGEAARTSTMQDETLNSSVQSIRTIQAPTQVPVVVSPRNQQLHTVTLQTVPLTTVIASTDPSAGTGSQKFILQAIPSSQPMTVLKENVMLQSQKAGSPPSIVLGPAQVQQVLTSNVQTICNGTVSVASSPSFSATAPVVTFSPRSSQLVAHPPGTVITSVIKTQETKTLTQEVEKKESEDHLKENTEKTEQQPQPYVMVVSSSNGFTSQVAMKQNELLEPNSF
# Sequence of SPIB (Q01892 whole entry): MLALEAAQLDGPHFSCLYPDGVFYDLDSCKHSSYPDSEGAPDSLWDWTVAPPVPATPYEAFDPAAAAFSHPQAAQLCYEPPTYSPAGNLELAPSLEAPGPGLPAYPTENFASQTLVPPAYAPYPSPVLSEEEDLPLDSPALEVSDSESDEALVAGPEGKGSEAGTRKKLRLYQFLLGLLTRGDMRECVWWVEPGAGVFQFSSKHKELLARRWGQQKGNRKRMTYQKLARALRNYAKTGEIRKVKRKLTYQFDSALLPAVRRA
Sequence,binding signal [1],binding signal [2],binding signal [3],binding signal [4],binding signal [5],binding signal [6],binding signal [7],binding signal [8],binding signal [9]
AACATC,"1.5 fold enrichment (6-mer frequency, TF over GST control)","1.35 fold enrichment (6-mer frequency, TF over GST control)","1.41 fold enrichment (6-mer frequency, TF over GST control)","1.48 fold enrichment (6-mer frequency, TF over GST control)","1.45 fold enrichment (6-mer frequency, TF over GST control)","1.51 fold enrichment (6-mer frequency, TF over GST control)","1.45 fold enrichment (6-mer frequency, TF over GST control)","1.37 fold enrichment (6-mer frequency, TF over GST control)","1.47 fold enrichment (6-mer frequency, TF over GST control)"
CTTCCA,"1.5 fold enrichment (6-mer frequency, TF over GST control)","1.42 fold enrichment (6-mer frequency, TF over GST control)","1.34 fold enrichment (6-mer frequency, TF over GST control)","1.47 fold enrichment (6-mer frequency, TF over GST control)","1.39 fold enrichment (6-mer frequency, TF over GST control)","1.53 fold enrichment (6-mer frequency, TF over GST control)","1.44 fold enrichment (6-mer frequency, TF over GST control)","1.51 fold enrichment (6-mer frequency, TF over GST control)","1.58 fold enrichment (6-mer frequency, TF over GST control)"
GGTCTT,"1.14 fold enrichment (6-mer frequency, TF over GST control)","1.11 fold enrichment (6-mer frequency, TF over GST control)","1.14 fold enrichment (6-mer frequency, TF over GST control)","1.09 fold enrichment (6-mer frequency, TF over GST control)","1.19 fold enrichment (6-mer frequency, TF over GST control)","1.1 fold enrichment (6-mer frequency, TF over GST control)","1.18 fold enrichment (6-mer frequency, TF over GST control)","1.23 fold enrichment (6-mer frequency, TF over GST control)","1.15 fold enrichment (6-mer frequency, TF over GST control)"
CACGTA,"1.1 fold enrichment (6-mer frequency, TF over GST control)","1.18 fold enrichment (6-mer frequency, TF over GST control)","1.23 fold enrichment (6-mer frequency, TF over GST control)","1.1 fold enrichment (6-mer frequency, TF over GST control)","1.13 fold enrichment (6-mer frequency, TF over GST control)","1.11 fold enrichment (6-mer frequency, TF over GST control)","1.12 fold enrichment (6-mer frequency, TF over GST control)","1.17 fold enrichment (6-mer frequency, TF over GST control)","1.12 fold enrichment (6-mer frequency, TF over GST control)"
CATTTG,"1.23 fold enrichment (6-mer frequency, TF over GST control)","1.32 fold enrichment (6-mer frequency, TF over GST control)","1.28 fold enrichment (6-mer frequency, TF over GST control)","1.21 fold enrichment (6-mer frequency, TF over GST control)","1.24 fold enrichment (6-mer frequency, TF over GST control)","1.27 fold enrichment (6-mer frequency, TF over GST control)","1.29 fold enrichment (6-mer frequency, TF over GST control)","1.28 fold enrichment (6-mer frequency, TF over GST control)","1.2 fold enrichment (6-mer frequency, TF over GST control)"
TTCTGC,"1.54 fold enrichment (6-mer frequency, TF over GST control)","1.49 fold enrichment (6-mer frequency, TF over GST control)","1.4 fold enrichment (6-mer frequency, TF over GST control)","1.32 fold enrichment (6-mer frequency, TF over GST control)","1.52 fold enrichment (6-mer frequency, TF over GST control)","1.46 fold enrichment (6-mer frequency, TF over GST control)","1.5 fold enrichment (6-mer frequency, TF over GST control)","1.34 fold enrichment (6-mer frequency, TF over GST control)","1.39 fold enrichment (6-mer frequency, TF over GST control)"
TCCGCC,"1.57 fold enrichment (6-mer frequency, TF over GST control)","1.61 fold enrichment (6-mer frequency, TF over GST control)","1.53 fold enrichment (6-mer frequency, TF over GST control)","1.69 fold enrichment (6-mer frequency, TF over GST control)","1.7 fold enrichment (6-mer frequency, TF over GST control)","1.73 fold enrichment (6-mer frequency, TF over GST control)","1.48 fold enrichment (6-mer frequency, TF over GST control)","1.54 fold enrichment (6-mer frequency, TF over GST control)","1.86 fold enrichment (6-mer frequency, TF over GST control)"
